The text below walks through data of PubChem BioAssay (NCATS).

Inconclusive results are not listed. Values without a mark were called inactive. The source made the active and inactive calls. The call rests on the fitted dose curve; in most records, active means well fitted cell-killing curve with a large enough effect; inconclusive means small, poorly fitted or top-dose-only effect, or effect the other way; inactive means no such curve, though single readings can be large or run the other way.
Potency means the concentration at half of the fitted maximal effect.

The nature of one assay: Quantitative High-Throughput drug screen in 47 multiple myeloma cell lines against the NCATS MIPE library collection: KMS12PE_JCRB cell viability assay (AID 1918972). Further: nearly all actives have a fitted effect of over 30% in size. The note with it: KMS12PE myeloma viability, CellTiter-Glo ATP, 48 h; series mostly up to 45.8 µM; viability: at the top concentration. The method in brief:
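We plated 500 myeloma cells per well, pinned in MIPE 4.0 compounds, and incubated for 48 hours at 37C. ATP was then quantified with CellTiter-Glo, with DMSO and media-only wells defining 100% and 0%.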
`CCCCCCOC(=O)N=C(N)c1ccc(NCc2nc3cc(C(=O)N(CCC(=O)OCC)c4ccccn4)ccc3n2C)cc1`: the Potency is 18.7 µM (active).
Still for that read-out and setting: the figure for `CCC(=C(CC)c1ccc(O)cc1)c1ccc(O)cc1` is 13.2 µM (active).
Still for that read-out and setting: to `Cc1csc(-c2nnc(Nc3ccc(Oc4ncccc4-c4ccnc(N)n4)cc3)c3ccccc23)c1` belongs 20.9 µM (active).
In the case of `CC(C)C[C@@H](N)[C@H](O)C(=O)N[C@H](C(=O)N[C@H](C(=O)N[C@@H](CC(=O)O)C(=O)O)C(C)C)C(C)C`, the “viability” value is 111%.

A short description of a further assay: Quantitative High-Throughput drug screen in 47 multiple myeloma cell lines against the NCATS MIPE library collection: KMS20_JCRB cell viability assay (AID 1918973). Further: nearly all actives have a fitted effect of over 45% in size. The note with it: CellTiter-Glo ATP, 48 h; series mostly up to 45.8 µM; viability (% of DMSO): at the top concentration. The method in brief:
(§1)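 Inhibition of cell viability is measured here. Each line was plated at 500 cells per well, treated with MIPE 4.0 drugs, kept 48 hours at 37C, then assayed for ATP content by CellTiter-Glo luminescence.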
Regarding `COc1cc(Nc2nc3ccccc3nc2NS(=O)(=O)c2ccc(NC(=O)c3ccc(C)c(OC)c3)cc2)cc(OC)c1`, the Potency is 23.5 µM (active).
The same measure, in the same setting: the figure for `CCCCC(F)(F)[C@@]1(O)CC[C@H]2[C@H](CC(=O)[C@@H]2CCCCCCC(=O)O)O1` is 0.418 µM (active).
On the same count and under the same terms, to `C[C@@]1(c2cc(-c3cncnc3)c(F)cc2F)CCSC(N)=N1` belongs 9.35 µM (active).
Same read-out and setting: the figure for `COc1ccc(-c2ccc3ncc4c(c3c2)n(-c2ccc(N3CCNCC3)c(C(F)(F)F)c2)c(=O)n4C)cn1` is 0.0066 µM (active).
Regarding `CC1=C(C(=O)Nc2cc3cn[nH]c3cc2F)C(c2ccc(C(F)(F)F)cc2)CC(=O)N1` (stereo not given), the “viability (% of DMSO)” value is 105%.
`Cc1ccc2c(c1)C(=O)[C@]1(O)CCN(c3ccccc3)C1=N2`: the Potency is 2.96 µM (active).
Take `COc1ccnc(CS(=O)c2nc3ccc(OC(F)F)cc3[nH]2)c1OC` (stereo not given): the “viability (% of DMSO)” value is 93.7%.

The next assay can be described thus: Quantitative High-Throughput drug screen in 47 multiple myeloma cell lines against the NCATS MIPE library collection: KMS21BM_JCRB cell viability assay (AID 1918974). As to conditions: ATP luminescence, 48 h; viability: at 45.8 µM (top of the series). The method in brief:
as §1
As for `COc1cc(N2CCN(C)CC2)ccc1Nc1nc(N)c(C(=O)c2c(Cl)cccc2Cl)s1`, the Potency was 10.5 µM (active).
Still for that read-out and setting: the figure for `CC1=C(CC(=O)O)c2cc(F)ccc2C1=Cc1ccc(S(C)=O)cc1` (stereo not given) is 20.9 µM (active); for `Cc1csc(-c2nnc(Nc3ccc(Oc4ncccc4-c4ccnc(N)n4)cc3)c3ccccc23)c1` it is 18.7 µM (active).

The nature of a further assay: Quantitative High-Throughput drug screen in 47 multiple myeloma cell lines against the NCATS MIPE library collection: KMS26_JCRB cell viability assay (AID 1918975). Further: nearly all actives have a fitted effect of over 45% in size. The note with it: KMS26 myeloma cells viability, CellTiter-Glo ATP, 48 h; series mostly up to 45.8 µM; viability (% of DMSO): at the top concentration. In short, it runs like this: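 Myeloma cell lines, 500 cells per well, exposed to MIPE 4.0 library compounds for 48 h at 37C, 5% CO2. Viability from ATP by CellTiter-Glo luminescence; normalised to DMSO (100%) and media-only (0%) wells.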
Background: ATP-based viability assays read luminescence as a measure of living cells.
For `CCC(c1ccc(O)cc1)C(CC)c1ccc(O)cc1` (stereo not given), the Potency is 3.72 µM (active).
Take `CN1CCN(c2ncc(-c3cc(Cl)cc(Cl)c3Cl)c(N)n2)CC1`: the “viability (% of DMSO)” value was 151%.
In the case of `C#C[C@]1(O)CC[C@H]2[C@H]3CCc4cc(OC)ccc4[C@H]3CC[C@@]21C`, the Potency is 2.64 µM (active).
Turning to `O=C(O)CCC=CCC[C@@H]1[C@H](N2CCCCC2)[C@@H](O)C[C@@H]1OCc1ccc(-c2ccccc2)cc1`, the “viability (% of DMSO)” value was 125%.
Consider `COc1cc(N2CCN(C)CC2)ccc1Nc1nc(N)c(C(=O)c2c(Cl)cccc2Cl)s1`, for which the Potency was 4.18 µM (active).
Same read-out and setting: the figure for `CC1=C(CC(=O)O)c2cc(F)ccc2C1=Cc1ccc(S(C)=O)cc1` (stereo not given) is 2.09 µM (active).
On the same count and under the same terms, the figure for `Cc1ccc2c(=O)c3cccc(CC(=O)O)c3oc2c1C` is 20.9 µM (active); for `COc1cc(Nc2nc3ccccc3nc2NS(=O)(=O)c2ccc(NC(=O)c3ccc(C)c(OC)c3)cc2)cc(OC)c1` it is 11.8 µM (active).
Same read-out and setting: to `Nc1ccc(-c2ccc3ncc4ccc(=O)n(-c5cccc(C(F)(F)F)c5)c4c3c2)cn1` belongs 0.0296 µM (active); to `Cc1ccc(C(=O)N(CCCN)[C@@H](c2oc3cc(Cl)ccc3c(=O)c2Cc2ccccc2)C(C)C)cc1`, 26.4 µM (active); to `CO[C@H]1/C=C\O[C@@]2(C)Oc3c(C)c(O)c4c(O)c(c5c(nc6cc(C)ccn65)c4c3C2=O)NC(=O)C(C)=CC=C[C@H](C)[C@H](O)[C@@H](C)[C@@H](O)[C@@H](C)[C@H](OC(C)=O)[C@H]1C`, 8.33 µM (active).
In the case of `CCCCC(F)(F)[C@@]1(O)CC[C@H]2[C@H](CC(=O)[C@@H]2CCCCCCC(=O)O)O1`, the “viability (% of DMSO)” value is 121%.
Still for that read-out and setting: the figure for `C[C@@]1(c2cc(-c3cncnc3)c(F)cc2F)CCSC(N)=N1` is 140%; for `C[C@@H](O)[C@H]1C(=O)N2C(C(=O)OCOC(=O)C(C)(C)C)=C(SC3CN(C4=NCCS4)C3)[C@H](C)[C@H]12` it is 112%.
Take `COc1ccc(-c2ccc3ncc4c(c3c2)n(-c2ccc(N3CCNCC3)c(C(F)(F)F)c2)c(=O)n4C)cn1`: the Potency is 0.0083 µM (active).
Same read-out and setting: the figure for `O[C@@H](COc1cccc2ncccc12)CN1CCN(C2c3ccccc3[C@@H]3[C@H](c4ccccc42)C3(F)F)CC1` (stereo not given in full) is 20.9 µM (active).
Take `Nc1ccn([C@@H]2O[C@H](CO)[C@@H](O)[C@H]2O)c(=O)n1`: the “viability (% of DMSO)” value is 128%.
Same read-out and setting: to `CC1=C(C(=O)Nc2cc3cn[nH]c3cc2F)C(c2ccc(C(F)(F)F)cc2)CC(=O)N1` (stereo not given) belongs 162%.
In the case of `CCC(=C(CC)c1ccc(O)cc1)c1ccc(O)cc1`, the Potency is 13.2 µM (active).
With `COC(=O)[C@H](c1ccccc1Cl)N1CCc2sccc2C1`, the “viability (% of DMSO)” value was 116%.
`CC(C)(C)c1[nH]cnc1C=c1[nH]c(=O)c(=Cc2ccccc2)[nH]c1=O`: the Potency was 0.0241 µM (active).
Consider `COc1nccc(-c2c(-c3ccc(F)cc3)ncn2C2CCC(O)CC2)n1` (stereo not given), for which the Potency was 6.62 µM (active).
Still for that read-out and setting: the figure for `CC1(COc2ccc3c(c2)ncn3-c2ccc3cccc(N4CCC(N)CC4)c3n2)COC1` is 14.8 µM (active).

A short description of the next assay: Quantitative High-Throughput drug screen in 47 multiple myeloma cell lines against the NCATS MIPE library collection: MMM1_PLB cell viability assay (AID 1918976). Further: nearly all actives have a fitted effect of over 35% in size. The note with it: MMM1 myeloma cells viability, CellTiter-Glo, 48 h; series mostly up to 45.8 µM; viability (% of control): at the top concentration. The method in brief:
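Plated at 500 cells per well, myeloma lines received MIPE 4.0 compounds by pin tool. Following 48 h culture at 37 °C, CellTiter-Glo luminescence gave viability relative to DMSO and media-only controls.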
For the compound `COc1cc(N2CCN(C)CC2)ccc1Nc1nc(N)c(C(=O)c2c(Cl)cccc2Cl)s1`, the Potency was 8.33 µM (active).
Regarding `Cc1ccc2c(=O)c3cccc(CC(=O)O)c3oc2c1C`, the “viability (% of control)” value is 137%.
On to `Nc1ccc(-c2ccc3ncc4ccc(=O)n(-c5cccc(C(F)(F)F)c5)c4c3c2)cn1`, for which the Potency was 0.0066 µM (active).
Take `CO[C@H]1/C=C\O[C@@]2(C)Oc3c(C)c(O)c4c(O)c(c5c(nc6cc(C)ccn65)c4c3C2=O)NC(=O)C(C)=CC=C[C@H](C)[C@H](O)[C@@H](C)[C@@H](O)[C@@H](C)[C@H](OC(C)=O)[C@H]1C`: the Potency is 0.0148 µM (active).
The same measure, in the same setting: the figure for `COc1ccc(-c2ccc3ncc4c(c3c2)n(-c2ccc(N3CCNCC3)c(C(F)(F)F)c2)c(=O)n4C)cn1` is 0.0074 µM (active); for `O[C@@H](COc1cccc2ncccc12)CN1CCN(C2c3ccccc3[C@@H]3[C@H](c4ccccc42)C3(F)F)CC1` (stereo not given in full) it is 26.4 µM (active).
The same measure, in the same setting: to `O=C(O)Cc1cccc(OCCCN(Cc2cccc(C(F)(F)F)c2Cl)CC(c2ccccc2)c2ccccc2)c1` belongs 6.62 µM (active); to `NC(=O)c1nnn(Cc2cc(Cl)c(C(=O)c3ccc(Cl)cc3)c(Cl)c2)c1N`, 20.9 µM (active); to `CCCCCCOC(=O)N=C(N)c1ccc(NCc2nc3cc(C(=O)N(CCC(=O)OCC)c4ccccn4)ccc3n2C)cc1`, 14.8 µM (active).
Same read-out and setting: the figure for `CC(C)C[C@@H](N)[C@H](O)C(=O)N[C@H](C(=O)N[C@H](C(=O)N[C@@H](CC(=O)O)C(=O)O)C(C)C)C(C)C` is 1.66 µM (active); for `CC(C)(C)c1[nH]cnc1C=c1[nH]c(=O)c(=Cc2ccccc2)[nH]c1=O` it is 15.2 µM (active).
With `CC1(COc2ccc3c(c2)ncn3-c2ccc3cccc(N4CCC(N)CC4)c3n2)COC1`, the Potency was 1.48 µM (active).
The same measure, in the same setting: to `COc1cc(Cl)cn2c(-c3cccc(NC4CNC4)n3)cnc12` belongs 20.9 µM (active).

As a reminder, the viability is a read-out of living cells in per cent, often relative to untreated cells.
